Screening results: PubChem, National Center for Advancing Translational Sciences (NCATS)
IL1B secr inh – inhibitors of inflammasome signaling (IL-1 beta secretion) | 360,000 tested, 4.7% active | THP-1 LPS/ATP IL-1B secretion, AlphaLISA, 16 h; hits give low values | AID 743279 | activity change, % at 57.5 µM; in the data active = activity change below about -50%; inconclusive = mostly about -30% to -49%
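THP-1 cells pretreated 1 hr with compounds (up to 57.5 uM final), then stimulated with LPS (250 ng/mL final) plus ATP (1.25 mM final); secreted IL-1B measured by AlphaLISA after 16 hr, decreased signal indicating inhibition.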
HT1080 IDH1KD tx – kills HT-1080 cells with IDH1 knockdown; HT-1080 IDH1 knockdown viability, ATP luminescence, 48 h; Potency, µM (highest dose often 46.1 µM), usual class: cytotoxic; AID 686971; 360,000 tested, 2% active
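Cytotoxicity counter-line: IDH1KD HT-1080, 48 h, CellTiter-Glo. Curves classed by r2, magnitude and activity.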
KB-3-1 tox – kills parental KB-3-1 adenocarcinoma cells | AID 1347075 | 400,000 tested, 1.4% active | Potency, µM (top dose mostly 46.1 µM), actives largely listed as cytotoxic | KB-3-1 viability, CellTiter-Glo ATP luminescence, 72 h; also: nearly all actives have a fitted effect of over 60% in size
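72 h, 37 °C compound treatment of KB-3-1 parental cells; CellTiter-Glo added, 10 min, luminescence read. Data corrected against DMSO-only plates and normalized before curve fitting.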
KB-V1 MDR tox – kills drug-selected multidrug resistant KB-V1 cells; KB-V1 MDR cells viability, CellTiter-Glo, 72 h; Potency, µM (doses to about 46.1 µM), actives largely listed as cytotoxic; 400,000 tested, 3.4% active; AID 1347076; also: nearly all actives have a fitted effect of over 60% in size
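KB-V1 cells (P-gp-expressing MDR subline of KB-3-1) in phenol-red-free DMEM with 10% FBS were exposed to library compounds over a concentration series for 72 h at 37 degrees C. Viability read by CellTiter-Glo luminescence; concentration-effect curves fitted after normalization.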
HT1080NT lethal – kills 2HG-producing HT-1080-NT fibrosarcoma cells; 360,000 tested, 1.6% active; AID 686970; HT-1080-NT fibrosarcoma viability, CellTiter-Glo ATP luminescence, 48 h; Potency, µM (highest dose often 46.1 µM), usual class: cytotoxic;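 also: NT is the 2HG producing partner of a matched IDH1 knockdown line; nearly all actives have a fitted effect of over 55% in size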
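HT-1080-NT fibrosarcoma cells (2HG-overproducing), 750 cells/well in RPMI with 5% FBS, dosed after 2 h and incubated 48 h at 37C. CellTiter-Glo luminescence normalized to DMSO and no-cell wells; concentration-response curves fitted and classed.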
Each line names hits and unclear results; the compound was inactive in the other large screens. Sampled rows, rich in hits. Any-hit rate of the full collection: about 8.8%. Unless noted, calls follow the shape of the dose curve; as a rule, active = well fitted curve in the direction sought with a large enough effect; inconclusive = small, poorly fitted or top-dose-only effect, or another doubt; inactive = no such curve, though single readings can be large; an effect the other way counts as inactive or inconclusive.

Cc1cccc(OCc2nc(-c3nonc3N)no2)c1C	none
CC1=C(C(=O)Nc2ccc(C)cc2C)C(c2ccc(O)cc2)n2nnnc2N1 (configuration not stated)	none (no result: IL1B secr inh, HT1080 IDH1KD tx, HT1080NT lethal)
CCN1C(=O)[C@H]2[C@@H](c3ccc(-c4ccccc4)c(OC)c3)N[C@@](Cc3ccccc3)(C(=O)OC)[C@H]2C1=O	KB-3-1 tox inconclusive
COc1ccc(-c2csc(NC(=O)Cc3cc(OC)c(OC)c(OC)c3)n2)cc1OC	IL1B secr inh inconclusive, HT1080 IDH1KD tx inconclusive, KB-V1 MDR tox 6.51µM
O=C(Nc1ccccc1)c1cccc2c(-c3cccnc3)coc12	none
COc1ccc(S(=O)(=O)Nc2cccc(C(C)=O)c2)cc1Br	IL1B secr inh -71, KB-V1 MDR tox inconclusive
Cc1c(C(=O)NCc2ccc(Cl)c(Cl)c2)sc(=O)n1Cc1ccc(C(=O)N(C)C)cc1	IL1B secr inh inconclusive, KB-3-1 tox inconclusive, KB-V1 MDR tox inconclusive
CC(=O)c1ccc(NS(=O)(=O)c2c(C)nc3scc(C)n3c2=O)cc1	none (no result: IL1B secr inh, HT1080 IDH1KD tx, HT1080NT lethal)
CCN(CC)CCCNC(=O)c1cc(Nc2ccc(OC)cc2)nc2ccccc12	IL1B secr inh -60, HT1080 IDH1KD tx inconclusive
CC1(C(=O)NCc2ccccc2)CN(S(C)(=O)=O)CC(=O)N1CCCn1ccnc1 (configuration not stated)	none
Cc1cc(N2CCOCC2)n2nc(-c3cccc(F)c3)cc2n1	KB-V1 MDR tox inconclusive
O=C(CCc1ccccn1)NC1CCCc2c1cnn2-c1ccc(F)cc1F (configuration not stated)	KB-3-1 tox inconclusive, KB-V1 MDR tox 20.6µM
O=C(O)c1cnc(-c2ccccc2)nc1C(F)(F)F	none
O=C(Nc1cc(C(F)(F)F)ccc1N1CCOCC1)C1CCCO1 (configuration not stated)	none (no result: KB-3-1 tox, KB-V1 MDR tox)
Fc1cccc(Cc2c(-c3ccco3)nc3ccc(Br)cn23)c1	HT1080 IDH1KD tx 16µM, HT1080NT lethal inconclusive
CCc1ccc(C2=NN(c3ccc(S(N)(=O)=O)cc3)C(c3ccc(F)cc3)C2)cc1 (configuration not stated)	IL1B secr inh -87, HT1080 IDH1KD tx inconclusive, KB-3-1 tox inconclusive, KB-V1 MDR tox inconclusive, HT1080NT lethal inconclusive
Cc1sc(NC(=O)c2ccco2)c(C(c2ccncc2)N2CCOCC2)c1C (configuration not stated)	none
CCN(CC)C(=O)c1cnn(-c2ccccc2)c1NC(=O)c1ccccc1F	KB-V1 MDR tox 4.6µM
CCCn1nnnc1NC(=O)COc1ccc(CC)cc1	none
COc1cc(NCCCCCCCN)c2ncccc2c1	none
O=C(c1oc2ccccc2c1CSCc1ccccc1)N1CCN(c2ncccn2)CC1	none
CCSC1=NC(C)(C)C=C(/C=C/c2ccc(Cl)cc2Cl)N1	IL1B secr inh -93, HT1080 IDH1KD tx inconclusive, KB-V1 MDR tox inconclusive, HT1080NT lethal 16µM
O=C1NC(c2cccc(OCc3ccccc3)c2)Nc2ccccc21 (configuration not stated)	HT1080 IDH1KD tx 0.581µM, KB-3-1 tox 0.581µM, KB-V1 MDR tox 0.651µM, HT1080NT lethal inconclusive
COC(=O)CS(=O)(=O)c1nnc([C@H](Cc2ccccc2)NC(=O)OC(C)(C)C)o1	IL1B secr inh -101.5, HT1080 IDH1KD tx inconclusive, KB-3-1 tox inconclusive, KB-V1 MDR tox inconclusive, HT1080NT lethal inconclusive
O=C(NCc1ccccc1)c1cc(C2CCCCN2S(=O)(=O)c2ccccc2)on1 (configuration not stated)	none
Cc1nnc(NC(=O)CSc2nnc3scc(-c4ccc(C)c(C)c4)n23)s1	KB-V1 MDR tox 21µM
O=C1C(Cl)=C(N2CCN(c3ccccc3[N+](=O)[O-])CC2)C(=O)c2ccccc21	IL1B secr inh -104, HT1080 IDH1KD tx inconclusive, KB-3-1 tox inconclusive, KB-V1 MDR tox inconclusive
COc1ccc(-c2nnn(CC(=O)N(Cc3cccs3)C(C)C(=O)NC3CCCC3)n2)cc1OC (configuration not stated)	HT1080 IDH1KD tx inconclusive, KB-V1 MDR tox 2.1µM
COC(=O)c1cc(NC(=O)c2c(Cl)cnn2C)cc(C(=O)OC)c1	KB-V1 MDR tox 15µM
CC(=O)c1ccc(NC(=O)Nc2ccc(Cl)cc2)cc1	IL1B secr inh -99, KB-V1 MDR tox inconclusive
COC(=O)c1cccc(NC(=O)CN2CCc3ccccc3C2)c1	none
O=C(N/N=C/c1sc(=O)n(Cc2ccc(Br)cc2)c1Cl)c1ccco1	IL1B secr inh -78, KB-3-1 tox inconclusive
CCCCN1C(=O)C(=O)c2cc(Cl)ccc21	HT1080 IDH1KD tx 21µM, KB-3-1 tox inconclusive, KB-V1 MDR tox inconclusive, HT1080NT lethal 26µM
Cc1cc(N2CCCCCC2)nc(-c2ccccc2O)n1	KB-3-1 tox inconclusive
CCc1nnc(NC(=O)CSc2nnc(-c3ccccc3NC(=O)c3ccccc3)o2)s1	KB-V1 MDR tox inconclusive, HT1080NT lethal 12.6µM
Cc1ccc(Cl)cc1N1CCN(C(=O)CSc2nnc3n2C(C)(C)Cc2ccccc2-3)CC1	IL1B secr inh inconclusive, KB-3-1 tox inconclusive, KB-V1 MDR tox 12µM
CN(Cc1cnc2nc(N)nc(N)c2n1)c1ccc(C(=O)NC(CCC(=O)O)C(=O)O)cc1C(F)(F)F (configuration not stated)	HT1080 IDH1KD tx 0.146µM, KB-3-1 tox 0.013µM, KB-V1 MDR tox inconclusive, HT1080NT lethal inconclusive
CCOc1ccc(CNCc2c(C(=O)O)c(C)n(Cc3c(F)cccc3Cl)c2C)cc1OC	KB-V1 MDR tox inconclusive (no result: IL1B secr inh, HT1080 IDH1KD tx, HT1080NT lethal)
CC(Sc1nc2ccccc2c(=O)n1C)C(=O)N(C)C1CCCCC1 (configuration not stated)	HT1080 IDH1KD tx inconclusive, KB-3-1 tox inconclusive, KB-V1 MDR tox 5.8µM
O=C(/C=C\c1ccccc1OC(=O)c1ccccc1F)c1cc2ccccc2o1	IL1B secr inh -104, HT1080 IDH1KD tx inconclusive, KB-V1 MDR tox inconclusive, HT1080NT lethal 16µM
COc1cccc(CN(C)Cc2cc(=O)oc3c(C)c(C)ccc23)c1	KB-3-1 tox 16µM
CCN(CC)CCNC(=O)c1ccc2c(=O)n(C3CCCC3)c(=S)[nH]c2c1	HT1080 IDH1KD tx 20µM, HT1080NT lethal inconclusive
OC(CNCc1ccc(-c2ccccc2)cc1)c1ccccc1 (configuration not stated)	IL1B secr inh -73.1, HT1080 IDH1KD tx 29.1µM, KB-3-1 tox inconclusive, KB-V1 MDR tox inconclusive, HT1080NT lethal 20.6µM
COc1ccc(C(=O)NC(C(=O)N2CCN(c3ccccc3O)CC2)C(C)C)cc1 (configuration not stated)	KB-V1 MDR tox inconclusive
CC1CCN(CC(=O)n2c3c(c4ccccc42)CCCC3)CC1	HT1080 IDH1KD tx inconclusive, HT1080NT lethal inconclusive
